Sampled rows, rich in hits. Any-hit rate of the full collection: about 20%.
Pf growth 48h: inhibits P. falciparum growth in the first generation, 48 h; P. falciparum luciferase growth in erythrocytes, 48 h; Potency, µM (top dose mostly 28.7 µM), for the others: at the top dose activity change, negative = inhibition, hits mostly inhibitors; 310,000 tested, 5.9% active; AID 504832; further: potency means the concentration at half of the fitted maximal effect; on the % scale 0 is the no-effect control and ±100 the full control effect
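A one-generation exposure of luciferase-tagged malaria parasites in RPMI 1640/Albumax erythrocyte culture, 37 C and 5% CO2. Inhibition is inferred from decreased luminescence after adding detection reagent.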
Shiga inhibitor: Shiga toxin inhibition; Vero cells, Shiga toxin protein synthesis inhibition reporter; inhibition, % at 38.7 µM; 290,000 tested, 9.2% active; AID 2315; in the data active means inhibition mostly above about 28%, no sharp cut-off; inactive means mostly below about 43%; further: 0% is about no effect
Pf growth 96h: P. falciparum growth inhibition at 96 hours; P. falciparum luciferase reporter growth, 96 h; Potency, µM (top dose mostly 28.7 µM), without a hit: at the highest dose activity change, negative = inhibition, actives largely listed as inhibitors; 320,000 tested, 6.9% active; AID 504834; further: potency means the concentration at half of the fitted maximal effect; on the % scale 0 is the no-effect control and ±100 the full control effect
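Two parasite generations (96 h, 37 C, 5% CO2) of compound exposure in infected erythrocytes (0.05% parasitemia, 2% hematocrit). Luciferase-reporter P. falciparum; decreased luminescence indicates inhibited growth, aimed at apicoplast-acting delayed death.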
HCMV inh: blocks human cytomegalovirus replication. 410,000 tested, 4.5% active. HFF cells, HCMV-luciferase reporter, 72 h; hits give low values. AID 1259415. activity change, negative = inhibition, % at 57.5 µM; in the data active means activity change below about -60%; inconclusive means no clear call, values can overlap the other calls; inactive means above about -39%; further: on the % scale 0 is the no-effect control and ±100 the full control effect
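Steps: HFFs plated, 16 h 37C; compounds added; HCMV-luciferase added to MOI 1 PFU/cell; 72 h 37C; OneGlo reagent, 5 min room temperature; luminescence read, normalized to controls.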
Cycloheximide cs: counter-screen hit for Shiga toxin inhibitors, cycloheximide; cell reporter, cycloheximide protein synthesis inhibition counterscreen; max response, %; 300,000 tested, 12% active; in the data active means max response mostly above about 13%, no sharp cut-off; inactive means mostly below about 14%; further: read at 38.3 µM for the half of the compounds with a filed dose; 0% is about no effect
* = called active by the depositor; i = inactive; u = inconclusive; x = not tested or not shown; ! = not confirmed by another sample; [ ] = dose if it differs, or a comment. Unless noted, the call rests on the fitted dose curve; in most records, active means well fitted inhibition curve with a large enough effect; inconclusive means small, poorly fitted or top-dose-only effect, or another doubt; inactive means no such curve, though single readings can be large or run the other way.

SMILES | Pf growth 48h | Shiga inhibitor | Pf growth 96h | HCMV inh | Cycloheximide cs
CCOP(=O)(OCC)C(Nc1ccc(C(=O)O)cc1)c1ccccc1 (configuration not stated) | -1% | -7 | 5% | -11 | -1
C(=N\Nc1ccccn1)/c1ccc2c(c1)OCCO2 | i | 33* | i | 3 | 35*
O=C(/C=C/c1ccc2c(c1)OCCCO2)c1ccc2ccccc2c1O | 30% | 40* | 61% | -28 | 12*
O=C(c1ccc(Cl)cc1)c1cnc2ccccn12 | x | 40 | 41% | 51 | 13
Cc1ccc(-c2csc(=Nc3ccccc3)n2CCCO)cc1 | x | x | x | -24 | x
NC(N)=N/N=C/c1ccc(OCc2ccccc2Cl)cc1 | 0.15µM* | -29 | 0.13µM* | -31 | -15
CC1(C)CC(NC(=O)c2cc(S(=O)(=O)N3CCCCC3)ccc2Cl)CC(C)(C)N1 | -18% | -9 | -17% | -22 | -1
COc1ccc(N(CC(=O)NCCSc2ccccc2)S(=O)(=O)c2ccccc2)cc1OC | 3% | 6 | 35% | 0 | -4
COc1ccc2c(CC(=O)Nc3cccc(S(=O)(=O)N4CCOCC4)c3)coc2c1 | u | -4 | 2.3µM* | -27 | -1
COc1cc(C(=O)N/N=C/c2ccc(OC(=O)c3ccccc3Cl)c(OC)c2)ccc1O | -2% | 11 | u | x | 8
O=[N+]([O-])c1ccc(SCCc2ccccn2)cc1 | 19% | 50* | 17% | 1 | 21*
Cc1cc(C)n(S(=O)(=O)/C=C/c2ccccc2)n1 | -21% | 17 | 9%[5.75 µM] | -67* | 11
Clc1ccc(Cn2c(CN3CCCC3)nc3ccccc32)cc1 | u | -8 | 4.1µM*! | x | -3
NC(=S)N/N=C\c1ccccc1OCc1ccccc1 | -11% | -16 | u | -26 | -3
Nc1nonc1C(=O)N/N=C/c1ccc(-c2cccc([N+](=O)[O-])c2)o1 | x | -5 | 0% | 30 | -6
CCCCc1nc2cc(C(=O)NCc3cn(C)nc3C)ccc2o1 | -12% | -13 | u | -37 | -8
O=C(c1[nH]c(C(F)(F)F)nc1-c1ccccc1)N1CCN(c2ccccn2)CC1 | x | x | x | 12 | x
CCn1c(SCC(=O)c2[nH]c(C)c(C(C)=O)c2C)nnc1-c1cccs1 | 27% | -14 | -7% | -93* | -2
NNC(=O)c1cccc(COc2cccc(Br)c2)c1 | 168% | 74* | i | 89 | 32*
N#C/C(=C(/O)CN1CCN(c2ccccc2F)CC1)c1nc(-c2ccc(Cl)cc2)cs1 | 29% | -7 | 24% | u | 2
COc1ccc(CS(=O)(=O)CC(C)(O)c2ccccc2)cc1 (configuration not stated) | 19% | -10 | 30% | 52 | -6
CSCC[C@H](NC(=O)C1CCN(S(=O)(=O)c2ccc(C)cc2)CC1)C(=O)NCc1ccco1 | u | 8 | u | 21 | -1
CCCCNC(=S)N=Nc1c(O)[nH]c2ccccc12 | u | 118* | 9.3µM* | -15 | 16
NNc1nc2c(Cl)ccc(Cl)c2s1 | 3% | -3 | u | 50 | -1
CCOC(=O)Cn1c(=O)oc2cc(S(=O)(=O)N3CCCC(C(=O)OCC)C3)ccc21 (configuration not stated) | x | -20 | 10µM* | -19 | -1
SMILES | Pf growth 48h | Shiga inhibitor | Pf growth 96h | HCMV inh | Cycloheximide cs
CC(C)(C)n1ncc2c(=O)n(CC(=O)NCc3ccccc3)cnc21 | 473% | 37* | 66% | 13 | 20*
CC[C@H](NC(C)C)[C@H](O)c1ccc(O)c(O)c1 | u | x | 13µM* | x | x
COC(=O)c1cc(O)c(OCc2ccccc2)c(O)c1 | -21% | 15 | 26% | 7 | 18*
C=CCN(Cc1nc(-c2ccccc2)no1)C(=O)c1ccco1 | -3% | 11 | 11% | -20 | 9
CC(=O)Nc1ccc(/C=N/OCC(=O)Nc2ccc(C)cc2)cc1 | 41% | 15* | 100% | 30 | 23*
O=S(=O)(c1cccs1)N1CCN(c2ccnc3cc(Cl)ccc23)CC1 | 9.3µM* | -14 | 6.6µM* | -60* | 14
COCC1CCCCN1C(=O)c1ccc2oc(CCc3ccccc3)nc2c1 (configuration not stated) | 26% | 94* | u | 33 | 37*
CC(C)(C)n1ncc2c(=O)n(Cc3c(F)cccc3Cl)cnc21 | u | 52 | u | -10 | 16*
COc1ccc(-c2noc(-c3ccc(N4CCN(c5ccccc5)CC4)c([N+](=O)[O-])c3)n2)cc1 | x | x | x | 7 | x
NC(N)=N/N=C/c1ccc(OCc2ccccc2)c(OCc2ccccc2)c1 | 0.52µM* | 7 | u | -103* | -6
O=[N+]([O-])c1cccnc1N1CCN(Cc2ccc3c(c2)OCO3)CC1 | -3% | 24 | u | -16 | 8
COc1cc(/C=N/N(c2ccccc2)c2ccccc2)ccc1O | 5% | -3 | u | 64 | -3
CC1Cc2nc(SCC(=O)Nc3ccc4c(c3)OCO4)n(-c3ccc(F)cc3)c(=O)c2S1 (configuration not stated) | 1.7µM* | -6 | 3.7µM* | -13 | -4
COc1ccc2c(CC(=O)Nc3ccc(OC)c(NS(=O)(=O)c4ccc(F)cc4)c3)coc2c1 | u | 13 | 15µM* | -21 | 5
COc1ccc(C(=O)Oc2ccc3c(c2)OCO3)cc1OC | 16% | 75* | 16% | -5 | 30*
O=C1CNC(=O)/C(=C\c2ccc(F)cc2)N1 | x | -5 | 15% | -15 | -3
COc1ccc(NC(=O)C/C(C)=N/NC(=O)CCc2ccccc2)c(OC)c1 | -5% | -5 | 50% | -27 | 2
Cc1ccc(S(=O)(=O)N(CCC(=O)O)c2ccccc2)cc1 | 21% | -6 | -5% | 11 | -3
O=C(Nc1ccccc1C(=O)NCc1ccccc1)C1=CSCCO1 | -1% | -6 | u | -26 | -4
COCCCn1c(=N)c(C(=O)NCc2cccnc2)cc2c(=O)n3cccc(C)c3nc21 | x | x | x | -10 | x
N#CC1(NC(=O)CSc2nnc(Nc3ccccc3F)s2)CCCC1 | u | x | 12µM* | 48 | x
O=c1c2cnn(-c3ccccc3)c2nc(-c2ccco2)n1-c1ccccc1 | 10µM* | 12 | 10µM* | -71* | -1
O=C(O)CC(NC(=O)c1ccncc1)c1ccccc1 (configuration not stated) | 2% | -9 | 9% | -5 | 5
NC(=O)c1ccc[n+](CC(=O)c2ccccc2)c1 | 53% | 2 | -2% | -6 | 2
Cc1cc(C)cc(OCC(=O)OCC(=O)NC2CCCCCCC2)c1 | 21% | x | 5% | -7 | x
COc1ccc(NC(=O)CCC(=O)c2cccs2)cc1S(=O)(=O)Nc1ccccc1Cl | 16% | 47* | -17% | -16 | 12
